Results reported in PubChem BioAssay (NCI).
This is part of a sample that, as a whole, favours compounds with a hit. Of some 79,000 tested, about 15% had one in any assay. The source made the active and inactive calls. No stated cut-off is given here; in the data, active means growth inhibition above about 70%; inactive means the rest.

Experiments:
[1] = NCI Yeast Anticancer Drug Screen. Data for the rad50 strain (AID 155);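 further: 0% = growth of vehicle-only cultures of the same strain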; details: S. cerevisiae rad50 strain growth inhibition; at 50.0 µM; active compounds read high
Procedure, shortened: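 Vehicle-treated cultures provide the reference for the growth inhibition reported for compound-exposed, repair-deficient yeast.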

[2] = NCI Yeast Anticancer Drug Screen. Data for the mec2-1 strain (AID 157); details: S. cerevisiae mec2-1 strain, at 50.0 µM, active compounds read high
Procedure, shortened: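 mec2-1 yeast strain, carrying an alteration in DNA damage repair or cell cycle control, was exposed to compounds; growth inhibition was measured relative to vehicle-treated controls.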

[3] = NCI Yeast Anticancer Drug Screen. Data for the sgs1 mgt1 strain (AID 161);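 further: 0% = growth of cultures given vehicle only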; details: S. cerevisiae sgs1 mgt1 strain, at 50.0 µM, active compounds read high
Procedure, shortened: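 Yeast cells carrying a defined DNA-repair defect were exposed to test compounds. Growth inhibition was measured relative to vehicle-treated controls.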

[4] = NCI Yeast Anticancer Drug Screen. Data for the cln2 rad14 strain (AID 165);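 further: 0% = growth equal to vehicle treated cultures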; details: S. cerevisiae cln2 rad14 strain, at 50.0 µM, active compounds read high
Procedure, shortened: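 Yeast carrying cln2 and rad14 alterations (cell cycle control and DNA damage repair) were exposed to compounds. Growth inhibition was measured against vehicle-treated controls.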

[5] = NCI Yeast Anticancer Drug Screen. Data for the bub3 strain (AID 167); details: S. cerevisiae bub3 mutant strain, at 50.0 µM, active compounds read high
Procedure, shortened: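 Mutant yeast screening strain plus compound; vehicle-treated cultures serve as the 0% inhibition reference.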

[6] = NCI Yeast Anticancer Drug Screen. Data for the mlh1 rad18 strain (AID 175); details: S. cerevisiae mlh1 rad18 strain growth inhibition; at 50.0 µM; active compounds read high
Procedure, shortened: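 Growth inhibition of the yeast strain was measured after compound exposure and expressed relative to vehicle-treated controls. The strain carries defined defects in DNA damage repair.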

Measured: growth inhibition

C\C(=C/C(=N/N=C\c1ccccc1O)c1ccccc1)c1ccccc1
inactive: [1] 13.8% | [2] 10.9% | [3] -4.45% | [4] -3.5% | [5] 5.6% | [6] 5.15%

N#C/C(=N\NC(=O)c1ccccc1Cl)c1ccccc1Cl
inactive: [5] 67.3%
active: [1] 89.5% | [2] 79.3% | [3] 83% | [4] 82.2% | [6] 77.8%

O/N=C1/CCSc2ccccc21
inactive: [1] 21% | [2] -8.9% | [3] 17.1% | [4] 16.2% | [5] 28.4% | [6] 8.25%

CN(Cc1cccc(Cl)c1)C(=O)Nc1ccccc1Cl
inactive: [1] -1.25% | [2] 48.8% | [3] 47.5% | [4] -21% | [5] 34.6% | [6] 53.4%

O=C(O)C1NCCC1Oc1ccccc1 (stereo unspecified)
inactive: [1] -3.9% | [2] -3.7% | [3] -16% | [4] -12.8% | [5] -1.5% | [6] 2.65%

CCCCCOC(=O)CC(c1ccccc1)N1CCCCC1 (stereo unspecified)
inactive: [1] 32.5% | [2] -6.65% | [3] 19.1% | [4] -23% | [5] 23.3% | [6] 6.4%

CC(C)(C)OC(=O)NC(Cc1ccccc1)C(=O)N[C@H]1c2ccsc2/C(=N/O)[C@H]1O (stereo partly specified)
inactive: [1] -9.2% | [2] -6.95% | [3] 3.8% | [4] 9.15% | [5] -4.85% | [6] 29.9%

CC(=O)C(C(C)=O)C(c1cccnc1)C(C(C)=O)C(C)=O
inactive: [1] 2.7% | [2] 0.65% | [3] 10% | [4] 0.1% | [5] 25.3% | [6] -10.5%

c1ccc(-c2nc3ccccc3n2CCc2ccncc2)nc1
inactive: [1] 11% | [2] 10.4% | [3] 14% | [4] -14% | [5] 3.2% | [6] 20.9%

COc1ccc(C/C=N/Nc2ccc([N+](=O)[O-])cc2[N+](=O)[O-])cc1OC
inactive: [1] 1.7% | [2] -8.05% | [3] -2.3% | [4] 3.45% | [5] -6.3% | [6] -0.55%

Clc1nc(Cl)c2ncn(C3CCCO3)c2n1 (stereo unspecified)
inactive: [1] -23.1% | [2] -10% | [3] 14.7% | [4] -40% | [5] 44% | [6] 4.95%

COC(=O)C(C(=O)C(=O)Nc1cccc(O)c1)c1nc2ccc(Cl)cc2[nH]c1=O (stereo unspecified)
inactive: [1] -19% | [2] -3.95% | [3] -41.3% | [4] 2.55% | [5] -8.65% | [6] -13.9%

Cn1ncc2c(Nc3cc(Cl)ccc3Cl)ncnc21
inactive: [1] -3.05% | [2] -1.9% | [3] 4.35% | [4] -52.8% | [5] 3.7% | [6] -1.95%

CSc1nc2c(c(=O)n1C)N=C(c1ccc([N+](=O)[O-])cc1)CC(c1ccccc1)N2 (stereo unspecified)
inactive: [1] 6.8% | [2] 3.1% | [3] 17.8% | [4] 10.7% | [5] 18.1% | [6] -16.2%

O=C(CCC1CCCCC1)OCC1CCCO1 (stereo unspecified)
inactive: [1] 42.1% | [2] 20.9% | [3] 41.1% | [4] 3.75% | [5] 24.6% | [6] 48.1%

CCOC(=O)CCC(N)C(N)=O (stereo unspecified)
inactive: [1] 28.2% | [2] -6.45% | [3] 16% | [4] 8.65% | [5] 11.4% | [6] 23.9%

NNC(=O)CSCC(=O)NN
inactive: [1] -1.9% | [2] -2.05% | [3] -3.25% | [4] -9.75% | [5] 1.2% | [6] -5.35%

OCc1ccccc1CC(O)c1ccccc1 (stereo unspecified)
inactive: [1] -23.7% | [2] -17.3% | [3] -20.2% | [4] -4.65% | [5] 0.05% | [6] -59.4%

Cc1cccc(Cl)c1N=Nc1c(N)nc(N)[nH]c1=O
inactive: [1] 15.8% | [2] -20.8% | [3] -5.1% | [4] -4.8% | [5] -0.35% | [6] -0.5%

CCCCOc1ccc(CCOC(C)=O)cc1
inactive: [1] 6.5% | [2] -14.4% | [3] 1.7% | [4] -25.3% | [5] -15% | [6] -20.8%

O=c1c2n[nH]nc2nc2n1CC(c1ccccc1)S2 (stereo unspecified)
inactive: [1] -73.7% | [2] -77% | [3] -15.6% | [4] -3.2% | [5] -16.2% | [6] -20.9%

COc1cc(OC)c(C2c3cc4c(cc3OC(N3CCCC3)C2C)OCO4)c(OC)c1 (stereo unspecified)
inactive: [1] 17.1% | [2] -11.8% | [3] 2.45% | [4] 18% | [5] -5.1% | [6] -1.4%

Cc1nc2ccccc2c(=O)n1/N=C\c1ccc2c(c1)CCC2
inactive: [1] -1.7% | [2] -5.5% | [3] 15.8% | [4] 18.2% | [5] 23% | [6] 29.1%

NC1CCCCC1N.O=NN1CCCCCC1(P(=O)([O-])[O-])P(=O)([O-])[O-].[Na+].[Pt+2]
inactive: [1] -34.9% | [2] 20% | [3] -14.6% | [4] -19.3% | [5] -12.6% | [6] -10.4%

CN(NC(=O)c1ccco1)C1=NCCCCN1
inactive: [1] -11.8% | [2] -10.6% | [3] -15.3% | [4] -16.6% | [5] -10.2% | [6] 0.3%

c1ccc(Oc2nnc3c4ccccc4ccn23)cc1
inactive: [1] 11.4% | [2] -9.55% | [3] 0.1% | [4] -4.4% | [5] 3.9% | [6] -0.35%

Cc1cc2c(cc1C)N1C(Cl)=C3CCCCC3=C(C#N)C1N2 (stereo unspecified)
inactive: [1] 30.7% | [2] 30.4% | [3] 20.5% | [4] 28.3% | [5] 13.9% | [6] -8.95%

O=C(OCC1OC(OC(=O)c2ccc([N+](=O)[O-])cc2)CC(OC(=O)c2ccc([N+](=O)[O-])cc2)C1OC(=O)c1ccc([N+](=O)[O-])cc1)c1ccc([N+](=O)[O-])cc1 (stereo unspecified)
inactive: [1] 11.2% | [2] 15.2% | [3] 4.1% | [4] -7.35% | [5] -4.15% | [6] 36.5%

CCCCCCCCCOCC(COP(=O)([O-])OCC[N+](C)(C)C)OC (stereo unspecified)
inactive: [1] 10.2% | [2] 13.3% | [3] 1.4% | [4] -22.4% | [5] -7.75% | [6] 17.5%

SCCCCN1CCCCC1
inactive: [1] -17.2% | [2] -14.3% | [3] 5.4% | [4] -12.2% | [5] -4.45% | [6] -9.9%

O=C1CCCc2c(O)ccc(O)c21
inactive: [1] 5.2% | [2] 2.8% | [3] -2.6% | [4] 11.4% | [5] 8.15% | [6] 28.4%

Cc1ncc2c(n1)CCC1=C2OS(=O)(=O)CC1N(C)C (stereo unspecified)
inactive: [1] -24.1% | [2] -0.45% | [3] -3.3% | [4] 1.6% | [5] -10.1% | [6] -22.4%

COC(=O)/C=C(/C(=O)OC)c1c(C)c(C)c2c(C)cc(C)cc(C)c1-2
inactive: [1] 20.7% | [2] 14.4% | [3] 3.8% | [4] 17.4% | [5] 34.9% | [6] 22.2%

CN(C)CCNS(=O)(=O)N(C)C
inactive: [1] -25.1% | [2] -25.1% | [3] -24.4% | [4] 7.45% | [5] -51.8% | [6] 8.45%

COc1nc2ccccc2c(=O)[nH]1
inactive: [1] -6.7% | [2] -5.2% | [3] -6.05% | [4] 0.1% | [5] 2% | [6] 6.5%

CC(C)(C)OC(=O)NC(CC(N)=O)C(=O)O (stereo unspecified)
inactive: [1] 23.1% | [2] -6% | [3] 8.9% | [4] -33.5% | [5] -6.45% | [6] 10.7%

Oc1cccc(CCc2ccccn2)c1
inactive: [1] -2.45% | [2] 0.85% | [3] -11.3% | [4] -24.3% | [5] -3.85% | [6] -4.05%

O=C(Cc1nc2ccc([N+](=O)[O-])cc2[nH]c1=O)C(=O)Nc1ccccc1[N+](=O)[O-]
inactive: [1] 25.6% | [2] 8.8% | [3] 11.1% | [4] 12.2% | [5] 15.8% | [6] 6.05%

O=C(OC1CCC(c2ccccc2)C1)c1cc([N+](=O)[O-])cc([N+](=O)[O-])c1 (stereo unspecified)
inactive: [1] 35% | [2] 25.9% | [3] 29.4% | [4] -4.3% | [5] 44.3% | [6] 58.1%

NCCNCC(O)CO (stereo unspecified)
inactive: [1] -2.4% | [2] -18.6% | [3] -21.4% | [4] -9.5% | [5] 3.9% | [6] 6.15%

N=C(Oc1ccccc1)c1ccccc1
inactive: [1] -1.95% | [2] -22.3% | [3] -12.6% | [4] -28.7% | [5] -13.1% | [6] 6.45%
